Measured values taken from PubChem BioAssay AID1159580 (chemical genetic matrix, 2015).
Screen size: about 5,500 compounds; about 2,000 (36%) were called active. Another 18% or so got no clear call; they are omitted. Cut-off read from the data, not from the text of the source: active = normalized growth mostly below about 0.91 (no sharp cut-off); inconclusive = no clear call, values can overlap the other calls; inactive = mostly above about 0.92. The list shows a part of the results.

Assay: chemical genetic growth profiling, strain panel (AID 1159580);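 note: tested at 20 µM; growth read once vehicle control cultures reached saturation at 30 °C; 1 = growth at the plate median or of vehicle wells; lower values mean less growth of the strain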
Details: growth OD

Measured: normalized growth

CC(C)=CCc1c2c(c3occ(-c4ccc(O)c(O)c4)c(=O)c3c1O)C=CC(C)(C)O2
active: S. cerevisiae deletion strains, locus YKL009W, strain mrt4, active compounds read low 0.867 | S. cerevisiae deletion strains, locus YKR001C, strain vps1, active compounds read low 0.578 | S. cerevisiae deletion strains, locus YLR039C, strain RIC1, active compounds read low 0.235 | S. cerevisiae deletion strains, locus YLR058C, strain SHM2, active compounds read low 0.239 | S. cerevisiae deletion strains, locus YLR221C, strain rsa3, active compounds read low 0.905 | S. cerevisiae deletion strains, locus YLR262C, strain YPT6, active compounds read low 0.298 | S. cerevisiae deletion strains, locus YLR268W, strain sec22, active compounds read low 0.495 | S. cerevisiae deletion strains, locus YLR330W, strain CHS5, active compounds read low 0.36 | S. cerevisiae deletion strains, locus YLR342W, strain FKS1 (second series), active compounds read low 0.195 | S. cerevisiae deletion strains, locus YLR371W, strain rom2, active compounds read low 0.447 | S. cerevisiae deletion strains, locus YLR418C, strain cdc73, active compounds read low 0.252 | S. cerevisiae deletion strains, locus YML016C, strain PPZ1, active compounds read low 0.174 | S. cerevisiae deletion strains, locus YML032C, strain rad52, active compounds read low 0.812 | S. cerevisiae deletion strains, locus YML124C, strain tub3, active compounds read low 0.849 | S. cerevisiae deletion strains, locus YMR058W, strain fet3, active compounds read low 0.755 | S. cerevisiae deletion strains, locus YMR223W, strain ubp8, active compounds read low 0.72 | S. cerevisiae deletion strains, locus YMR307W, strain GAS1, active compounds read low 0.396 | S. cerevisiae deletion strains, locus YNL067W, strain RPL9B, active compounds read low 0.427 | S. cerevisiae deletion strains, locus YNL128W, strain TEP1, active compounds read low 0.202 | S. cerevisiae deletion strains, locus YNL153C, strain GIM3, active compounds read low 0.388 | S. cerevisiae deletion strains, locus YNL209W, strain ssb2, active compounds read low 0.883 | S. cerevisiae deletion strains, locus YNL233W, strain BNI4, active compounds read low 0.401 | S. cerevisiae deletion strains, locus YNL307C, strain MCK1, active compounds read low 0.546 | S. cerevisiae deletion strains, locus YNL322C, strain KRE1, active compounds read low 0.339 | S. cerevisiae deletion strains, locus YNR052C, strain pop2, active compounds read low 0.682 | S. cerevisiae deletion strains, locus YOL006C, strain TOP1, active compounds read low 0.142 | S. cerevisiae deletion strains, locus YOL147C, strain pex11, active compounds read low 0.634 | S. cerevisiae deletion strains, locus YOR061W, strain CKA2, active compounds read low 0.257 | S. cerevisiae deletion strains, locus YOR069W, strain VPS5, active compounds read low 0.546 | S. cerevisiae deletion strains, locus YOR106W, strain vam3, active compounds read low 0.856 | S. cerevisiae deletion strains, locus YOR136W, strain idh2, active compounds read low 0.837 | S. cerevisiae deletion strains, locus YOR144C, strain elg1, active compounds read low 0.723 | S. cerevisiae deletion strains, locus YOR184W, strain ser1, active compounds read low 0.548 | S. cerevisiae deletion strains, locus YOR316C, strain cot1, active compounds read low 0.848 | S. cerevisiae deletion strains, locus YPL051W, strain arl3, active compounds read low 0.913 | S. cerevisiae deletion strains, locus YPL055C, strain LGE1, active compounds read low 0.203 | S. cerevisiae deletion strains, locus YPR163C, strain tif3, active compounds read low 0.735 | S. cerevisiae deletion strains, locus YPR167C, strain met16, active compounds read low 0.739 | S. cerevisiae deletion strains, strain wtn01, active compounds read low 0.533 | S. cerevisiae strains, strain wild type, active compounds read low 0.173
inactive: S. cerevisiae deletion strains, locus YKL068W, active compounds read low 1 | S. cerevisiae deletion strains, locus YKL085W, strain MDH1 (second series), active compounds read low 0.947 | S. cerevisiae deletion strains, locus YKL085W, strain MDH1, active compounds read low 0.947 | S. cerevisiae deletion strains, locus YKL160W, strain elf1, active compounds read low 0.957 | S. cerevisiae deletion strains, locus YKR026C, strain gcn3, active compounds read low 0.994 | S. cerevisiae deletion strains, locus YKR091W, strain srl3, active compounds read low 0.997 | S. cerevisiae deletion strains, locus YLL001W, strain dnm1, active compounds read low 0.959 | S. cerevisiae deletion strains, locus YLL026W, active compounds read low 0.985 | S. cerevisiae deletion strains, locus YLL041C, strain sdh2, active compounds read low 0.993 | S. cerevisiae deletion strains, locus YLR027C, strain aat2, active compounds read low 0.935 | S. cerevisiae deletion strains, locus YLR102C, strain apc9, active compounds read low 0.957 | S. cerevisiae deletion strains, locus YLR113W, strain HOG1, active compounds read low 0.868 | S. cerevisiae deletion strains, locus YLR258W, strain gsy2, active compounds read low 0.935 | S. cerevisiae deletion strains, locus YLR262C, strain YPT6 (second series), active compounds read low 0.995 | S. cerevisiae deletion strains, locus YLR320W, strain mms22, active compounds read low 0.931 | S. cerevisiae deletion strains, locus YLR342W, strain FKS1, active compounds read low 0.959 | S. cerevisiae deletion strains, locus YLR357W, strain rsc2, active compounds read low 0.873 | S. cerevisiae deletion strains, locus YLR370C, strain arc18, active compounds read low 0.947 | S. cerevisiae deletion strains, locus YLR384C, strain iki3, active compounds read low 0.98 | S. cerevisiae deletion strains, locus YML120C, strain ndi1, active compounds read low 0.956 | S. cerevisiae deletion strains, locus YMR078C, strain ctf18, active compounds read low 0.929 | S. cerevisiae deletion strains, locus YMR125W, strain sto1, active compounds read low 1.01 | S. cerevisiae deletion strains, locus YMR129W, active compounds read low 0.981 | S. cerevisiae deletion strains, locus YMR205C, strain PFK2, active compounds read low 0.957 | S. cerevisiae deletion strains, locus YMR231W, strain pep5, active compounds read low 0.984 | S. cerevisiae deletion strains, locus YNL071W, strain lat1, active compounds read low 0.942 | S. cerevisiae deletion strains, locus YNL183C, strain NPR1, active compounds read low 0.885 | S. cerevisiae deletion strains, locus YNL248C, strain rpa49, active compounds read low 1 | S. cerevisiae deletion strains, locus YNL250W, strain rad50, active compounds read low 0.966 | S. cerevisiae deletion strains, locus YNL271C, strain bni1, active compounds read low 0.943 | S. cerevisiae deletion strains, locus YNL298W, strain CLA4, active compounds read low 0.922 | S. cerevisiae deletion strains, locus YNL322C, strain KRE1 (second series), active compounds read low 0.969 | S. cerevisiae deletion strains, locus YNR049C, strain mso1, active compounds read low 0.985 | S. cerevisiae deletion strains, locus YOL012C, strain htz1 0.238 | S. cerevisiae deletion strains, locus YOR001W, strain rrp6, active compounds read low 0.952 | S. cerevisiae deletion strains, locus YOR070C, strain gyp1, active compounds read low 0.951 | S. cerevisiae deletion strains, locus YOR080W, strain dia2, active compounds read low 0.961 | S. cerevisiae deletion strains, locus YOR083W, strain WHI5, active compounds read low 0.937 | S. cerevisiae deletion strains, locus YOR231W, strain MKK1, active compounds read low 0.917 | S. cerevisiae deletion strains, locus YOR265W, strain rbl2, active compounds read low 0.977 | S. cerevisiae deletion strains, locus YOR270C, strain vph1, active compounds read low 0.925 | S. cerevisiae deletion strains, locus YOR290C, strain snf2, active compounds read low 0.93 | S. cerevisiae deletion strains, locus YPL078C, strain atp4, active compounds read low 0.957 | S. cerevisiae deletion strains, locus YPL106C, strain sse1, active compounds read low 0.919 | S. cerevisiae deletion strains, locus YPL240C, strain hsp82, active compounds read low 0.984 | S. cerevisiae deletion strains, locus YPL256C, strain CLN2, active compounds read low 0.921 | S. cerevisiae deletion strains, locus YPR119W, strain clb2, active compounds read low 0.965 | S. cerevisiae deletion strains, locus YPR141C, strain kar3, active compounds read low 0.985
